# Source: ChEMBL document CHEMBL3988442, “University of Dundee, Small-Polar-MMV Screening Library” (2021)
# About 950 (1.4%) of roughly 69,000 compounds showed an effect of 50% or more. For the sample, strong results were picked, then their nearest neighbours and some compounds at random.
# Test system: Mycobacterium tuberculosis
# Assay: Cornell M. t heat shock assay; also: in the data most compounds retested in dose-response had high values
# Format: functional, organism-based
# Design: dose or concentration left out as unconfirmed
row,SMILES,Percent Effect [%]
1,COCC(=O)N1CCN(Cc2cccnc2)c2ncccc2C1.O=C(O)C(F)(F)F.O=C(O)C(F)(F)F,-17.68
2,CC(Nc1nc(-c2ccccc2)nc2c1CCNCC2)c1nccs1 (stereo not given),20.74
3,COc1cc(C2CC(=O)c3c(O)cc(O)cc3O2)ccc1O (stereo not given),5.655
4,COCCN1CCN(CCCS(C)(=O)=O)CC1C (stereo not given),-16.37
5,O=C(CCn1c(=O)oc2ccccc21)NCC(O)c1ccc(Cl)cc1 (stereo not given),-3.948
6,Cn1cc(NC(=O)CCc2ccsc2)ccc1=O,27.26
7,Cc1nsc(NCCNS(=O)(=O)c2ccccc2)n1,-4.682
8,Cc1cc(NCc2cc(C)oc2C(F)(F)F)n2nc(C)cc2n1,56.47
9,CC(=O)N1CCN(C(=O)Cc2cnc(-c3c(Cl)cccc3Cl)s2)CC1,3.544
10,CS(=O)(=O)N1CCC2(CC1)COC(COc1ccccn1)C2.O=C(O)C(F)(F)F (stereo not given),-12.81
11,CS(=O)(=O)N1C[C@H]2CC[C@@H]1CN(Cc1ccncc1)C2,-0.4425
12,Cc1cc(F)ccc1N1CCC(N2C[C@@H](C)[C@@](C)(O)C2)CC1,33.53
13,CS(=O)(=O)N1CCN(c2ccnc(N3CCCC3)n2)CC1,3.373
14,CCCN(Cc1ccccn1)Cc1ccccc1OC,31.04
15,O=C(O)C(=O)O.c1coc(CN2CCC(c3ccc4c(c3)OCO4)CC2)c1,5.355
16,O=C(CS(=O)(=O)c1ccccn1)NC1CCCc2ccccc21 (stereo not given),34.88
17,CCc1oc(C(=O)N2CC[C@H]3CC[C@@H](C2)N3)cc1CN(CC)CC,-18.46
18,CC(=O)N1CC[C@H]2OCC[C@@]2(C(=O)NCc2cnc(C)cn2)C1,51.19
19,CC(C)NC(=O)N1CC(=O)c2sc(NC3CCCCC3)nc2C1,1.144
20,Cc1cnc(N2CCC3(CCN(Cc4csc(C)n4)C3=O)C2)nc1.O=C(O)C(F)(F)F (stereo not given),-3.389
21,CN(C)CCOCC1CN(Cc2ccoc2)Cc2nnn(C)c21.O=C(O)C(F)(F)F.O=C(O)C(F)(F)F (stereo not given),-17.74
22,Br.Cc1cc(C)c(N(CC(O)CNCc2ccccc2)S(C)(=O)=O)c(C)c1 (stereo not given),3.921
23,Cn1cc(C2CCCN2CCCn2c(=O)oc3ccccc32)cn1 (stereo not given),-2.71

row,SMILES,Percent Effect [%]
1,COc1ccc(-c2nnc(CNCCn3cccn3)o2)cc1,-11.96
2,Cc1nn(C)c2c(=O)n(CC(=O)NCc3ccccc3Cl)ccc12,-7.047
3,O=C(CN1CCc2sccc2C1)Nc1ccnc2ccnn12,101.6
4,COc1ccc(CNC(=O)C2=NN(c3ccc(C)cc3)C(=O)CN2)cc1,24.03
5,CN(Cc1cncnc1)[C@@H]1CN(C(=O)c2ccco2)[C@@H]2CCCO[C@H]12.O=C(O)C(F)(F)F,50.13
6,O=C(c1ccccn1)N1CCCN(Cc2nnc(C3CC3)o2)CC1,27.04
7,CCN1CCn2c(C)cnc2C12CCN(C(=O)c1ccco1)CC2.O=C(O)C(F)(F)F.O=C(O)C(F)(F)F,-2.925
8,CNc1cc(CCNC(=O)C2CCCC2)nc(-c2ccccn2)n1,89.44
9,c1ccc(CCN2CCCC2c2cccc(Nc3nccs3)n2)cc1 (stereo not given),104.9
10,O=C(O)C(F)(F)F.O=C(O)C(F)(F)F.O=C(O)C(F)(F)F.c1ccc(CN2CC[C@@H]3O[C@H](COCc4ccncc4)CC[C@@H]32)nc1,5.621
11,Cc1[nH]ccc1C(=O)N1CCCC(c2nccn2Cc2cscn2)C1 (stereo not given),-1.058
12,Cl.Cn1cc([C@@H]2CN(S(=O)(=O)c3ccccc3F)C[C@H]2N)c2ccncc21,-1.741
13,COc1ccc2c(c1)CN(Cc1ccco1)C(=O)CCN2,54.29
14,CCn1c(CN(C)C)nnc1C1CCN(c2ccnc(C)c2)CC1,105.5
15,CC(NCCCN1CCCC1=O)c1cc(Br)ccc1F (stereo not given),13.95
16,COCCn1ccnc1CN(Cc1ccccn1)Cc1sccc1C,88.17
17,COCCCNC(=O)CN(C)C(=O)c1cc(Cl)ccc1O,100.8
18,Cc1ccc(CN(CCCO)Cc2nc3ccccc3[nH]2)s1,-17.57
19,CSc1ccc(C(=O)N2CC(=O)N(CC3CC3)CC(O)C2)cc1 (stereo not given),13.44
20,Cn1ncc2c(NCCn3cccc3)nc(C3CCCC3)nc21,-24.81
21,CCc1ncc(C(=O)N2CC[C@@H]3CC[C@H](C2)N3C)cn1,-16.81
22,Cn1cc(CN2C[C@@H]3COC[C@@H](C(=O)N4CCCCO4)[C@@H]3C2)cn1.O=C(O)C(F)(F)F.O=C(O)C(F)(F)F,6.742
